HP1b chromo inh: HP1-beta chromodomain-methylated histone interaction inhibition. actives 0.56% (n = 390,000). AlphaScreen HP1-beta / biotin-H3K9me3 peptide binding. P83916. AID 540317. Potency, µM (top dose mostly 114 µM), inactives show at the top dose activity change, negative = inhibition, most hits filed as inhibitors; also: nearly all actives have a fitted effect of over 70% in size
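HP1-beta protein (50 nM final) preincubated 30 min at room temperature with biotinylated H3(1-18)K9me3 peptide (50 nM) in PBS pH 7.4, 0.01% Tween-20, then compound added for 30 min. AlphaScreen streptavidin donor/nickel chelate acceptor beads (10 ug/mL final), 30 min dark, luminescence read.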
Sfp PPTase inh: inhibitors of Bacillus subtilis Sfp phosphopantetheinyl transferase; Potency, µM, inactives show largest response in the series, negative = inhibition, hits mostly inhibitors; Biochemical Sfp PPTase activity, qHTS; Q9F4F7; actives 3.5% (n = 310,000);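 also: the enzyme is Sfp with the accession as filed and its product quenches rhodamine fluorescence; 0% = enzyme reaction without inhibitor and -100% = no enzyme wells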
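Buffer: 50 mM Hepes-Na pH 7.6, 10 mM MgCl2, 0.01% Nonidet P-40, 0.01% BSA. Enzyme 15 nM, pre-exposed to compound 15 min; substrates then added and fluorescence change tracked over 30 min.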
JMJD2A Tudor inh: blocks the human JMJD2A Tudor domain | AlphaScreen JMJD2A-Tudor / H3K4me3 peptide binding | Potency, µM (series often up to 114 µM), without a hit: at the top dose activity change, negative = inhibition, usual class: inhibitors | actives 4.4% (n = 390,000) | O75164; also: % is scaled to controls: 0 for no effect and ±100 for the full control effect; nearly all actives have a fitted effect of over 50% in size
Target sequence (O75164 whole entry, looked up, the tested form may be a part): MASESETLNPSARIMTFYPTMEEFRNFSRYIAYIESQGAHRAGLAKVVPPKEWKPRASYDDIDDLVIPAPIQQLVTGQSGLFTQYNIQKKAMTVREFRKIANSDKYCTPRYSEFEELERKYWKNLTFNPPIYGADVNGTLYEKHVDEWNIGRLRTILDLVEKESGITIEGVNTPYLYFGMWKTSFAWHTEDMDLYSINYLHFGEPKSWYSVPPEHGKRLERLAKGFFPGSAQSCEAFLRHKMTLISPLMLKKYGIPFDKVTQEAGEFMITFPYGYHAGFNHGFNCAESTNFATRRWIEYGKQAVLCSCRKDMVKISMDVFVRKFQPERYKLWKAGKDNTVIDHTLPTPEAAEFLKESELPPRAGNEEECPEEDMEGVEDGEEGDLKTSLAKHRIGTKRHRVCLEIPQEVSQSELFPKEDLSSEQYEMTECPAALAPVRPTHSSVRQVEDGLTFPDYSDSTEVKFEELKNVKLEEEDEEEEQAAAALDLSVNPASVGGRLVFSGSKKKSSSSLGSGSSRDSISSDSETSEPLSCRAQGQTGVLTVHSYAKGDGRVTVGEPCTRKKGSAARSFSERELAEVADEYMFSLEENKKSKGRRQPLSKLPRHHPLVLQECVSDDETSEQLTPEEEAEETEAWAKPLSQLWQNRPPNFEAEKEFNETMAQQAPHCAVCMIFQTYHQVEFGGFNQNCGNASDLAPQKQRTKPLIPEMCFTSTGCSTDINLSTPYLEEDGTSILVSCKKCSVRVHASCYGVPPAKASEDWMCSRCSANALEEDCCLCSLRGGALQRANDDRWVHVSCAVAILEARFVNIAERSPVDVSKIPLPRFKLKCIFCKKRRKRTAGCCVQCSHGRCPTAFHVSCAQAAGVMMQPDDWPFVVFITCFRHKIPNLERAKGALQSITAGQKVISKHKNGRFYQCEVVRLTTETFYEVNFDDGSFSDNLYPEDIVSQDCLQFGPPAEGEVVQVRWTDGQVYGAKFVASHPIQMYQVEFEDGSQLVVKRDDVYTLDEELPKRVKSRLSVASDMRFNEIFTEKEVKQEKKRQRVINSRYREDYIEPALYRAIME
G9a inh: blocks human histone lysine methyltransferase G9a; AID 504332; actives 8.8% (n = 350,000); G9a H3K9 monomethylation, AlphaScreen, 2 h; Q96KQ7; Potency, µM (titrated, usually from 102 µM), inactives show at the highest dose activity, negative = inhibition, actives largely listed as inhibitors; also: % is scaled to controls: 0 for no effect and ±100 for the full control effect; nearly all actives have a fitted effect of over 75% in size
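G9a (20 nM) was preincubated 15 min with compound, then reacted 2 h at room temperature with 500 nM biotin-H3K9 peptide and 20 µM SAM. Monomethyl-H3K9 detected by AlphaScreen using anti-H3K9me1 antibody.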
BAZ2B inh: inhibitors of human BAZ2B bromodomain; Q9UIF8; AlphaScreen BAZ2B-H3K14Ac peptide displacement; Potency, µM (doses to about 114 µM), for inactives: at the top dose activity change, negative = inhibition, usual class: inhibitors; actives 4.4% (n = 360,000); also: % is scaled to controls: 0 for no effect and ±100 for the full control effect; nearly all actives have a fitted effect of over 60% in size
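AlphaScreen displacement of biotin-H3(5-23)K14Ac peptide (50 nM final) from BAZ2B (50 nM final) in PBS pH 7.4, 0.01% Tween-20; complex preformed 30 min RT, then compounds (top 110 uM) 30 min RT, beads 20 min dark.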
Numbers without * were called inactive; ? = inconclusive; . = no result given; [ ] = another dose, or the depositor's remark. An excerpt weighted towards active compounds, which were near 12% of everything screened. Calls follow the shape of the dose curve; as a rule, active = well fitted curve in the direction sought with a large enough effect; inconclusive = small, poorly fitted or top-dose-only effect, or another doubt; inactive = no such curve, though single readings can be large; an effect the other way counts as inactive or inconclusive. Potency is read from the fitted curve at half-maximal effect.

SMILES	HP1b chromo inh	Sfp PPTase inh	JMJD2A Tudor inh	G9a inh	BAZ2B inh
O=C(CN(Cc1ccccc1)S(=O)(=O)c1ccccc1)N/N=C/c1ccccc1[N+](=O)[O-]	-20%	8%	?	?	-36%
COc1cccc(NC(=O)CSc2nc3ccccc3c(=O)n2CCCC(=O)NCCCN2CCOCC2)c1	6%	9%	-16%	7%[59 µM]	-17%
S=c1[nH]nc(Cc2cccs2)n1-c1cccc2ccccc12	7%	?	40µM*	1.8µM*	-33%
COc1ccc(C2NC(=O)NC(O)(C(F)(F)F)C2C(=O)c2ccccc2)cc1OC (stereo not given)	29%	33%	-20%	7%	2%
Cc1cc(C(=O)NNC(=O)c2cccc(C(F)(F)F)c2)no1	19%	8%	-9%	1%	5%
CCNc1nc(NCC)n2c(SCC(=O)Nc3ccc(NC(C)=O)cc3)nnc2n1	0%	.	-25%	50µM*	50µM*
CC(C)CC(=O)N1CCC(N(CCc2ccccc2)Cc2ccccc2)CC1	?	?	28µM*	22µM*	50µM*
COc1cc(C(=O)NC(=S)N(C)Cc2ccccc2)cc(OC)c1OC	6%	?	-26%	-30%	?
NNC(=S)Nc1ccc(S(=O)(=O)N2CCOCC2)cc1	1%	-10%	?	.	-10%
Cc1[nH][nH]c(=O)c1N=Nc1ccc(Cl)cc1	7%	14%	-13%	?	-11%
O=C1c2ccccc2NC(c2cc(Cl)cc(Cl)c2O)N1Cc1cccnc1 (stereo not given)	35%	-3%	-25%	79µM*	?
CN1CCCN(C(=O)c2cc(=O)[nH]c3ccccc23)c2nc3ccccc3nc21	44%	6%	-6%	-30%[12.7 µM]	2%
Cc1ccc(Cc2cn3cc(-c4ccc(F)cc4)nc3s2)cc1	71%	.	-2%	55%[59 µM]	34%
Cc1sc(N)nc1-c1ccc2c(c1)OCCO2	1%	79µM*	-26%	35µM*	-5%
CCOC(=O)C1=NNC(C(=O)c2ccccc2)C1c1ccc(Cl)cc1 (stereo not given)	-3%	-2%	-11%	.	-9%
[O-][n+]1ccccc1SSc1cccc[n+]1[O-]	.	0.71µM*	.	1.3µM*	.
CC1CC(C)CN(CC(O)COc2ccc3c(c2)CCC3)C1 (stereo not given)	19%	6%	-15%	-4%[59 µM]	-4%
Cc1ccc(CNC(=O)CS(=O)(=O)c2cccc3nsnc23)cc1	26%[57 µM]	.	-9%	8%[59 µM]	12%
CCS(=O)(=O)N1CCN(CC2CC3C=CC2C3)CC1 (stereo not given)	?	-16%	1.3µM*	11µM*	50µM*
CCOc1ccccc1NC(=O)CN(c1ccc(OC)cc1OC)S(=O)(=O)c1ccccc1[N+](=O)[O-]	-9%	19%	-30%	.	-10%
O=C(NCCCn1ccnc1)c1ccc2ccccc2c1	32%	10%	-8%	13%	-23%
C[C@@]12CCC3[C@@](CCC4[C@@]3(C)CCC[C@@]4(C)C(=O)NC3CCCCC3)(CC1=O)C2 (stereo not given in full)	6%	.	-30%	10%[0.501 µM]	8%
COc1ccc(-c2nnc(SCc3ccccn3)n2C)cc1	-7%	14%	-11%[11.4 µM]	12%[59 µM]	-3%
CCOc1ccc(CC(=NCCc2ccccc2)C2=C(O)CC(C)(C)CC2=O)cc1OCC	34%	4%	-13%	71µM*	-4%
Cc1ccc(-c2csc(N(CCCN3CCOCC3)C(=O)c3ccco3)n2)cc1	0%	?	-35%	?	?
SMILES	HP1b chromo inh	Sfp PPTase inh	JMJD2A Tudor inh	G9a inh	BAZ2B inh
NN/C(=C\[N+](=O)[O-])Nc1ccc(Cl)cc1	3%	-7%	?	1.3µM*	?
Cc1cc(C)n2c(Nc3ccc4c(c3)OCCO4)c(-c3ccco3)nc2n1	.	-17%	.	50µM*	?
COc1ccccc1NC(C)=O	-1%	12%	-8%[11.4 µM]	7%[59 µM]	.
Cc1ccc(/C=N/n2c(COc3ccccc3)n[nH]c2=S)cc1	7%	?	?	8.9µM*	-12%
Cc1ccc(NC(=O)CSc2nnc(-c3cccnc3)o2)c(C)c1	33%	.	-14%	45µM*	3%
Cc1ccc(-c2n[nH]c(=S)n2/N=C/c2c(C)[nH]n(-c3ccccc3)c2=O)cc1	13%	50µM*	?	1.3µM*	.
O=C(CSc1nc2ccccc2n1Cc1ccccc1Cl)N/N=C/c1ccccc1C(=O)O	15%	?	-25%	9%	0%
CCNC(=S)NNC(=O)c1ccccn1	37%	-9%	25µM*	-11%	3.2µM*
CCn1c(Cc2ccccc2)n[nH]c1=S	31%	-18%	?	?	-18%
CCOC(=O)c1cc(-c2ccc(OC)cc2)n(CCC(=O)NC2CCN(Cc3ccccc3)CC2)c1C	-33%	6%	?	?	40µM*
S=c1[nH]nc(COc2ccccc2)n1/N=C/c1ccc(Br)cc1	5%	63µM*	-21%	20µM*	-6%
Cc1cc(C)n2cc(CSc3nnnn3-c3ccccc3)nc2n1	40%	4%	-10%[57.1 µM]	-35%[59 µM]	-31%
C=CCN1C(c2ccc(OCC)cc2)=CS/C1=C(\C#N)c1nnc2n1CCCCC2	-5%	?	?	3.5µM*	?
CCC(C)C(NC(N)=O)C(=O)Nc1ccc(C)c(Cl)c1 (stereo not given)	40%	-14%	-10%	8.9µM*	-11%
COCC1CCCCN1C(=O)c1ccc2oc(CCc3ccccc3)nc2c1 (stereo not given)	27%	1%	0%	.	-5%
COc1ccc(NC(=O)Cn2c(=O)oc3cc(S(=O)(=O)N4CCCCCC4)ccc32)cc1OC	56%	.	-7%	2%[59 µM]	-13%
COc1ccccc1NC(=O)Nc1nc(CC(=O)NCc2cccnc2)cs1	38%	.	-7%	-50%	-10%
COc1ccc2c(c1)C1C=CCC1C(c1cc3c(cc1Br)OCO3)N2 (stereo not given)	-44%	-21%	22µM*	40µM*	35µM*
O=C(OCC(=O)N1CCN(c2ccccc2)CC1)c1cccc([N+](=O)[O-])c1	27%	.	-18%	?	-4%
CC(c1ccccc1)N1C(=O)c2cccnc2C1=O (stereo not given)	32%	3%	-7%	4%	?
Cc1ccc(-n2nnnc2-c2cnn(-c3cccc(F)c3)c2C(F)(F)F)cc1	13%	26%	?	7%[59 µM]	-3%
CCCCn1c(=O)c(CCC(=O)OCC(=O)Nc2cc(Cl)ccc2OC)nc2ccccc21	27%	16%	-10%	4%[59 µM]	6%
COc1ccc(N2CCN(c3oc(-c4ccccc4OC)nc3C#N)CC2)cc1	?	-15%	13µM*	2.5µM*	8.9µM*
